Assay [1] concerns HOP-92 NSCLC. Nature of the assay: NCI-60 one-dose screen, 48 h (100 = growth as untreated, 0 = no growth, -100 = all killed). Conditions: 10 µM.
The test system of assay [2] is MDA-MB-468 breast. The description is as above. Conditions: 10 µM unless noted.

This is part of a sample that, as a whole, favours compounds with a hit. Of some 83,000 tested, about 20% had one in any assay.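 Interpretation: 100, growth as untreated; towards 0, rising growth inhibition; 0, no net growth; 0 to -100, cell death. Compounds scoring below 10 were considered active.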 Unmarked numbers belong to inactive results. Activity calls are given as the source filed them.

As for `COc1cccc(O)c1/C=C1\SCc2cc3c(OC)cccc3[o+]c21`, the growth in assay [1] was 154%.

`COc1ccc(N(C)c2nc(N)nc3sc4c(c23)CCCC4)cc1`: the growth in assay [2] is 19.4%.

In the case of `Cc1ccc(/C=C/C(=O)c2ccc(F)cc2)s1`, the growth in assay [2] is 42.2%.

Take `COc1ccc(/C=C/C(=O)c2c(O)c(C)c(O)c3c2OC2=CC(O)=C(C(C)=O)C(=O)[C@]23C)cc1`: the growth in assay [2] is -40.1% (active).

For the compound `COc1cc(/C=C/C(=O)c2cc(OC)c(OC)c(OC)c2)ccc1Oc1nc2c(c(=O)n(C)c(=O)n2C)n1C`, in assay [2], the growth is -72% (active).

Regarding `COc1ccc(/C=N/NC(=O)c2cnn(CC(O)Cc3ccccc3)c2N)cc1OC1CCCC1` (stereo not drawn), the growth in assay [2] is 93.4%.

For the compound `COc1cc(/C=C2\Oc3cc(OCC(=O)c4ccccc4)ccc3C2=O)cc(OC)c1OC`, the growth in assay [2] was 97%.

Consider `COc1ccccc1-n1c(-c2csc(NC(C)=O)n2)n[nH]c1=S`, for which the growth in assay [2] was 100%.

Regarding `CCCCCOC(=O)c1cccc(NC(=O)CN(CC)CC)c1`, the growth in assay [2] was 106%.

In the case of `COc1cc(/C=C2\COc3ccc(O)c(O)c3C2=O)cc(OC)c1`, the growth in assay [2] is -0.854% (active).

On to `COc1ccc(-c2nc3sc4c(c3c(=O)[nH]2)CCCC4)c2ccccc12`, for which the growth in assay [2] was 25%.

`Clc1ccc(-n2cnc3c(Cl)ncnc32)cc1Cl`: the growth in assay [2] was 48.3%.

Take `CCCCCn1c(=N)n(CC(O)COc2cccc(C)c2)c2ccccc21` (stereo not drawn): the growth in assay [2] is -3.97% (active).

In the case of `Cc1nn(-c2ccccc2)c2c1N=c1s/c(=C\c3ccc(C(F)(F)F)cc3)c(=O)n1CN2`, in assay [2], the growth is 44.1%.

Turning to `CC(C)(C)c1ccc(C2CC(=O)C3=C(C2)Nc2ccccc2N(C(=O)c2ccccc2Cl)C3c2ccc(F)cc2)cc1` (stereo not drawn), the growth in assay [2] is -20.1% (active).

In the case of `CCCCCCCCCCCCOC(=O)/C=C\C(=O)NC(N)=O`, the growth in assay [2] was 82.1%.

Take `C(=C1c2ccccc2-c2ccccc21)c1ccncc1`: in assay [2], the growth is 0.207% (active).

In the case of `CCCCNC(=O)Oc1ccc(/C(=C(\C)c2ccc(OC)cc2)c2ccc(OCCN3CCCCC3)cc2)cc1`, the growth in assay [2] is 64.4%.

Turning to `CC[C@H](Nc1nc(N)nc(C)c1C#N)c1nc2cccc(CN(C)c3ncc(C(=O)NO)cn3)c2c(=O)n1-c1ccccc1`, in assay [2], the growth was -11.3% (active).

Take `OC1CCN(CCCOc2c3ccc(Cl)cc3nc3c2oc2ccccc23)CC1`: in assay [2], the growth is -43.9% (active).

In the case of `CN(C)CC(C)(CN(C)C)C(=O)/C=C/c1c(Cl)cccc1Cl`, the growth in assay [2] is -82.6% (active).

On to `N#CC(I)CS(=O)(=O)c1ccccc1` (stereo not drawn), for which the growth in assay [2] is 25%.

As to `Cn1c(/C=C(\C#N)c2cccc(C(F)(F)F)c2)nc2c(N3CCOCC3)nc(Cl)nc21`, the growth in assay [2] was -40.3% (active).

As for `COc1ccc(C(=O)CSc2nc(-c3cc(OC)ccc3OC)cc(-c3ccc(Cl)cc3)c2C#N)cc1`, the growth in assay [2] was 25.8%.

As for `O=C1[C@@H]2Cc3c([nH]c4ccccc34)[C@H](c3ccc(Cl)cc3)N2C(=O)CN1C1CCN(Cc2ccccc2)CC1`, the growth in assay [2] is 23.1%.

With `CCOC(=O)c1c2c(n3ccc(C)cc13)C(=O)c1ccccc1C2=O`, in assay [2], the growth was 102%.

Regarding `O=C(N(c1ccccc1)c1ccccc1)n1cc(I)c2nc(Cl)nc(Cl)c21`, the growth in assay [2] was 27.8%.

Take `CC[C@]12CN3CCc4c([nH]c5ccccc45)[C@@](C(=O)OC)(c4cc5c(cc4OC)N(C)[C@H]4[C@@](O)(C(=O)OC)[C@H](OC(C)=O)[C@]6(CC)C=CCN7CC[C@]54[C@@H]76)CC(C3)[C@H]1O2` (stereo partly drawn): the growth in assay [2] is -12.7% (active).

For the compound `Cc1cc(OC(=O)c2ccc([N+](=O)[O-])cc2)nc2[nH]c(=O)sc12`, in assay [2], the growth is 100%.

`COc1ccc(/C=C2\COc3ccc(O)c(O)c3C2=O)c(OC)c1`: the growth in assay [2] is 27.9%.

Regarding `Cn1[nH]cc(/C=N/C(N)=O)c1=O`, the growth in assay [2] was 119%.

Take `CC1(CO)CCCC12OCCO2` (stereo not drawn): the growth in assay [2] is 102%.

Regarding `O=C(O)c1cccc(-n2ncc(Cl)c(Cl)c2=O)c1`, in assay [2], the growth was 74.5%.

Turning to `Cc1cc([N+](=O)[O-])c(C)cc1C(=O)O`, in assay [2], the growth is 109%.

Turning to `COc1ccc(C(=O)/C=C/c2c[n+](=O)c3ccc(F)cc3n2[O-])cc1`, the growth in assay [2] was 101%.

For `CCNC(=O)Nc1ncccc1OCc1ccc(F)cc1`, the growth in assay [2] is 101%.

For the compound `C=C(C)[C@@H]1CC[C@]2(C(=O)O)CC[C@]3(C)[C@H](CC[C@@H]4[C@@]5(C)C/C(=C/c6ccc(OC)cc6)C(=O)C(C)(C)[C@@H]5CC[C@]43C)[C@@H]12`, in assay [2], the growth was 0.722% (active).

For the compound `CN(C)c1nc(-c2cccs2)n2nc(-c3ccco3)cc2n1`, the growth in assay [2] was 7.52% (active).

(Values after PubChem BioAssay (NCI).)
